5 compounds from PubChem BioAssay can be followed below.

A short description of experiment [1]: small molecules captured by biotinylated probe aFSTL3 – biochemical, small-molecule microarray, fluorescence 635/667, stem cell growth factor project, primary screen (AID 1064).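 Also: measures binding of the biotinylated anti-FSTL3 antibody to printed compounds.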 The conditions noted are these: higher = more signal.
The nature of experiment [2]: binders from COS7 lysate, DM2A8 probe, primary screen, torsin A project, cell lysate, small-molecule microarray, fluorescence 635/667 (AID 1065). Conditions: higher = more signal, COS7 lysate expressing mutant human TOR1A.
Experiment [3] is described as follows: small molecules captured by biotinylated probe aFGF2 – biochemical, small-molecule microarray, fluorescence 635/667, stem cell growth factor project, primary screen (AID 1067).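 Also: measures binding of biotinylated aFGF2 protein to printed compounds on slides; z-score merges feature fluorescence and signal-to-noise across triplicate slides.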 The conditions noted are these: higher = more signal.
The nature of experiment [4]: small molecules captured by biotinylated probe aFGF10 – biochemical, small-molecule microarray, fluorescence 635/667, stem cell growth factor project, primary screen (AID 1071).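 Also: score merges 667 nm spot intensity and signal to noise from triplicate slides.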 The conditions noted are these: higher = more signal.
Experiment [5] deals with Neurogenic locus notch homolog protein 2 (Homo sapiens) (UniProt Q04721). Briefly: small molecules binding Notch2 protein – biochemical, small-molecule microarray, 635 nm fluorescence, stem cell growth factors, primary screen (AID 1073). The conditions noted are these: higher = more signal.
The target in experiment [6] is Pro-neuregulin-1, membrane-bound isoform (Homo sapiens) (UniProt Q02297). Briefly: small molecules binding neuregulin-1 protein – biochemical, small-molecule microarray, fluorescence 635/667, psychiatric disease protein project, primary screen (AID 1075).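 Also: score combines 667 nm spot fluorescence with signal to noise.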 The conditions noted are these: NRG1 binding, 635 nm fluorescence, higher = more signal.
Experiment [7] has as its system Neuregulin-1 EGF-like domain. Briefly: small molecules binding NRG1 EGF domain – biochemical, small-molecule microarray, 635 nm fluorescence, primary screen (AID 1081).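 Also: binding of the protein to compounds printed on small-molecule microarray slides.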 The conditions noted are these: higher = more signal.
A short description of experiment [8]: FRG1 expression reporter modulators in myotubes – cell-based, C2C12 myotubes, firefly/Renilla luciferase, luminescence, FRG1 inhibition for FSHD, primary screen (AID 1084). Conditions: FRG1 promoter luciferase, higher = more signal, called active from +8 up or from −8 down.
The nature of experiment [9]: small molecules captured by biotinylated probe aFST – biochemical, small-molecule microarray, fluorescence 635/667, stem cell growth factor project, primary screen (AID 1086).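 Also: score merges 667 nm fluorescence with signal-to-noise of each printed compound spot.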 Conditions: higher = more signal.
A short description of experiment [10]: binders of probe aHhip on microarray, primary screen, stem cell growth factor project, biochemical, small-molecule microarray, fluorescence 635/667 (AID 1087).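 Also: score merges spot fluorescence at 667nm with spot signal to noise ratio.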 Conditions: higher = more signal.
Experiment [11] deals with PRMT1 (protein arginine N-methyltransferase 1). Briefly: small molecules binding arginine methyltransferase PRMT1 – biochemical, small-molecule microarray, 635 nm fluorescence, primary screen (AID 1088).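 Also: binding of Prmt1 protein to compounds spotted on small-molecule microarray slides.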 The conditions noted are these: higher = more signal.
Experiment [12] in a line: growth effects on S. cerevisiae YJM789 – YJM789 clinical isolate, OD600, 24 h, basal, primary screen (AID 1089).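 Also: growth of clinical yeast isolate S. cerevisiae YJM 789 seeded 1000 cells per well; test concentration not given here.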 The conditions noted are these: higher = more signal, called active from +8 up or from −8 down.
Experiment [13] can be described thus: S. pombe growth modifiers, basal conditions – strain 972, OD600, 24 h, no modulator, primary screen (AID 1090).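 Also: basal condition with compound alone and no growth modifier present; test concentration not given here.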 Conditions: S. pombe 972 growth, higher = more signal, called active from +8 up or from −8 down.
A short description of experiment [14]: budding yeast growth modifiers under rapamycin – strain BY4716, OD600, 96 h, primary screen (AID 1091). Also: test concentration not given here. The conditions noted are these: S. cerevisiae BY4716 + rapamycin, higher = more signal, called active from +8 up or from −8 down.
Experiment [15] has as its target Torsin-1A-interacting protein 2 (Homo sapiens) (UniProt Q8NFQ8). Briefly: small molecules binding lysate-expressed LULL1 – cell lysate, human LULL1 lysate, 635/667 nm fluorescence, primary screen (AID 1092).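 Also: probe is lysate of COS7 cells overexpressing human LULL1; score merges per-feature 667 nm fluorescence with signal-to-noise.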 The conditions noted are these: small-molecule microarray, hLULL1 lysate binding, 635 nm fluorescence; higher = more signal.
A short description of experiment [16]: optical density change of DRC41 E. coli – strain DRC41, OD650, 24 h, E. coli filamentation project, primary screen (AID 1093).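 Also: MC1000 strain lacking acrAB efflux and sulA so SOS filamentation is blocked; test concentration not given here.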 The conditions noted are these: E. coli DRC41 growth, higher = more signal, called active from +8 up or from −8 down.
Experiment [17] in a line: probe aLefty2 binding to arrayed compounds – biochemical, biotinylated probe, 635/667 nm fluorescence, primary screen (AID 1094).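 Also: score merges spot fluorescence near 667 nm with spot signal-to-noise ratio.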 The conditions noted are these: small-molecule microarray, higher = more signal.
Experiment [18] concerns Noggin (protein binding on small-molecule microarray). Put plainly: small molecules binding Noggin protein – biochemical, 635/667 nm fluorescence, primary screen (AID 1095).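 Also: score merges 667 nm feature fluorescence with signal to noise over triplicate slides.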 The conditions noted are these: 635 nm fluorescence, higher = more signal.
In experiment [19] the target is Neurogenic locus notch homolog protein 3 (Homo sapiens) (UniProt Q9UM47). Put plainly: small molecules binding NOTCH3 protein – biochemical, 635/667 nm fluorescence, primary screen (AID 1096). The conditions noted are these: small-molecule microarray, 635 nm fluorescence, higher = more signal.
Experiment [20] is described as follows: probe aEGFR binding to arrayed compounds – biochemical, biotinylated probe, 635/667 nm fluorescence, primary screen (AID 1097).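 Also: probe is a biotinylated anti-EGFR antibody binding compounds printed on slides; score combines fluorescence near 667 nm and signal to noise of each spot.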 The conditions noted are these: small-molecule microarray, higher = more signal.

Structures are written as SMILES. Calls of active or inactive are those of the source.

Sequence of Neurogenic locus notch homolog protein 3 (Homo sapiens) (Q9UM47 whole entry, looked up): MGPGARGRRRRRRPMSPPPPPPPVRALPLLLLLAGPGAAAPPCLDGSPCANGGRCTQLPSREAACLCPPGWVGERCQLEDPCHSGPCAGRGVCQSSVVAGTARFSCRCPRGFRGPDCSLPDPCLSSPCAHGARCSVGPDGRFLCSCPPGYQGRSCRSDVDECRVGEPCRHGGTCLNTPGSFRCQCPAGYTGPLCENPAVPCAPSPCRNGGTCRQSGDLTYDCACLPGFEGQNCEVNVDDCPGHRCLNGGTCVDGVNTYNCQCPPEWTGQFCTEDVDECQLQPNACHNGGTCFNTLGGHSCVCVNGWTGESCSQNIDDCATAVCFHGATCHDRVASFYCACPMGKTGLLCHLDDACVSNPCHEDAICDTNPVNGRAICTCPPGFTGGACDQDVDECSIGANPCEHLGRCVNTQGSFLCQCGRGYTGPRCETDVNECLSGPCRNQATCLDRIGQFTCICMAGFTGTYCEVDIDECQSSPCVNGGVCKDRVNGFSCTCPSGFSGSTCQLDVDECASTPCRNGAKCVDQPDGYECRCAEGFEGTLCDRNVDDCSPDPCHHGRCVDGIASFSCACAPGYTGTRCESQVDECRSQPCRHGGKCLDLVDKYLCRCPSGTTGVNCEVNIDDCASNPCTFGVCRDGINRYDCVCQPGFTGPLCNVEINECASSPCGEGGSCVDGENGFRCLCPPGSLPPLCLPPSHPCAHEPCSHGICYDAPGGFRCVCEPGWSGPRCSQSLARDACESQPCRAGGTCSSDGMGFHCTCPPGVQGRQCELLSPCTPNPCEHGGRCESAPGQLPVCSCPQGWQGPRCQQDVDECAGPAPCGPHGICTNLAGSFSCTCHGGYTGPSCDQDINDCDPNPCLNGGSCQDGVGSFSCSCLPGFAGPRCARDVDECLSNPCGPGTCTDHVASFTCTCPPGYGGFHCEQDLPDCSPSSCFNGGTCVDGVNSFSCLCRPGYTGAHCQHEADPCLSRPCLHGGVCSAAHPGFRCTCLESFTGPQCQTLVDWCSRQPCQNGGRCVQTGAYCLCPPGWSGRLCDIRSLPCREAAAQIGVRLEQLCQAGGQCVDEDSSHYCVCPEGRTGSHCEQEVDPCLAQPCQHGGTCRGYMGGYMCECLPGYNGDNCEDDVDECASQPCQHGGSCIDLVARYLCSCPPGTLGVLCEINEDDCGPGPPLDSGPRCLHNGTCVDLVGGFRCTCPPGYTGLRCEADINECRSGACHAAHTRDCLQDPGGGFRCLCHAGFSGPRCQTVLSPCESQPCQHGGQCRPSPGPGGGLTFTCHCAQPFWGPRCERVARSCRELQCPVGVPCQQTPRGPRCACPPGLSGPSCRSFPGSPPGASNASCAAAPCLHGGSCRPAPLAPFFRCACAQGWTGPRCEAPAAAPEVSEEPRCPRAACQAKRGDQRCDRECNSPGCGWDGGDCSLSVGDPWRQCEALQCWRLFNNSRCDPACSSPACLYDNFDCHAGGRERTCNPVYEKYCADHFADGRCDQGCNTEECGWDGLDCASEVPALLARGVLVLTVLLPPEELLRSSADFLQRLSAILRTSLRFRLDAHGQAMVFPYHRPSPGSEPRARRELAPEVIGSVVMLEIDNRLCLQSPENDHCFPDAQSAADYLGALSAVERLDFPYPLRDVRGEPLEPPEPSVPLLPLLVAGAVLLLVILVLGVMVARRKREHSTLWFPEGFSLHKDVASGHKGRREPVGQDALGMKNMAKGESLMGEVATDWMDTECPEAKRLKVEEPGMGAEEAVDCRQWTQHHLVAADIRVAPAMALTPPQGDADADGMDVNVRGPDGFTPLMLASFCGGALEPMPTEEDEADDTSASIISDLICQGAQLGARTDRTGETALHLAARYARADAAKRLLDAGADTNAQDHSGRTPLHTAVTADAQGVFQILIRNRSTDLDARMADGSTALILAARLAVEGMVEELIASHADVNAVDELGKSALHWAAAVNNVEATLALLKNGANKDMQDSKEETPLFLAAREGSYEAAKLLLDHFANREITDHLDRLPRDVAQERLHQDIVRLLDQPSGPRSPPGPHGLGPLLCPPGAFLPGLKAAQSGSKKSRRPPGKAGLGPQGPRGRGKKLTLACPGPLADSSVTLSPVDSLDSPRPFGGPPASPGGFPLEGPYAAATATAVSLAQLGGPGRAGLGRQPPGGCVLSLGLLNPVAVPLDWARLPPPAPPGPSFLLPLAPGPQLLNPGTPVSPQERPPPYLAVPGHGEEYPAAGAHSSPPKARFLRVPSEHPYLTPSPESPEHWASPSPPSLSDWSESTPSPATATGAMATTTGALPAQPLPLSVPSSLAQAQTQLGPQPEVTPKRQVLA
Sequence of Neurogenic locus notch homolog protein 2 (Homo sapiens) (Q04721 whole entry, looked up, canonical isoform): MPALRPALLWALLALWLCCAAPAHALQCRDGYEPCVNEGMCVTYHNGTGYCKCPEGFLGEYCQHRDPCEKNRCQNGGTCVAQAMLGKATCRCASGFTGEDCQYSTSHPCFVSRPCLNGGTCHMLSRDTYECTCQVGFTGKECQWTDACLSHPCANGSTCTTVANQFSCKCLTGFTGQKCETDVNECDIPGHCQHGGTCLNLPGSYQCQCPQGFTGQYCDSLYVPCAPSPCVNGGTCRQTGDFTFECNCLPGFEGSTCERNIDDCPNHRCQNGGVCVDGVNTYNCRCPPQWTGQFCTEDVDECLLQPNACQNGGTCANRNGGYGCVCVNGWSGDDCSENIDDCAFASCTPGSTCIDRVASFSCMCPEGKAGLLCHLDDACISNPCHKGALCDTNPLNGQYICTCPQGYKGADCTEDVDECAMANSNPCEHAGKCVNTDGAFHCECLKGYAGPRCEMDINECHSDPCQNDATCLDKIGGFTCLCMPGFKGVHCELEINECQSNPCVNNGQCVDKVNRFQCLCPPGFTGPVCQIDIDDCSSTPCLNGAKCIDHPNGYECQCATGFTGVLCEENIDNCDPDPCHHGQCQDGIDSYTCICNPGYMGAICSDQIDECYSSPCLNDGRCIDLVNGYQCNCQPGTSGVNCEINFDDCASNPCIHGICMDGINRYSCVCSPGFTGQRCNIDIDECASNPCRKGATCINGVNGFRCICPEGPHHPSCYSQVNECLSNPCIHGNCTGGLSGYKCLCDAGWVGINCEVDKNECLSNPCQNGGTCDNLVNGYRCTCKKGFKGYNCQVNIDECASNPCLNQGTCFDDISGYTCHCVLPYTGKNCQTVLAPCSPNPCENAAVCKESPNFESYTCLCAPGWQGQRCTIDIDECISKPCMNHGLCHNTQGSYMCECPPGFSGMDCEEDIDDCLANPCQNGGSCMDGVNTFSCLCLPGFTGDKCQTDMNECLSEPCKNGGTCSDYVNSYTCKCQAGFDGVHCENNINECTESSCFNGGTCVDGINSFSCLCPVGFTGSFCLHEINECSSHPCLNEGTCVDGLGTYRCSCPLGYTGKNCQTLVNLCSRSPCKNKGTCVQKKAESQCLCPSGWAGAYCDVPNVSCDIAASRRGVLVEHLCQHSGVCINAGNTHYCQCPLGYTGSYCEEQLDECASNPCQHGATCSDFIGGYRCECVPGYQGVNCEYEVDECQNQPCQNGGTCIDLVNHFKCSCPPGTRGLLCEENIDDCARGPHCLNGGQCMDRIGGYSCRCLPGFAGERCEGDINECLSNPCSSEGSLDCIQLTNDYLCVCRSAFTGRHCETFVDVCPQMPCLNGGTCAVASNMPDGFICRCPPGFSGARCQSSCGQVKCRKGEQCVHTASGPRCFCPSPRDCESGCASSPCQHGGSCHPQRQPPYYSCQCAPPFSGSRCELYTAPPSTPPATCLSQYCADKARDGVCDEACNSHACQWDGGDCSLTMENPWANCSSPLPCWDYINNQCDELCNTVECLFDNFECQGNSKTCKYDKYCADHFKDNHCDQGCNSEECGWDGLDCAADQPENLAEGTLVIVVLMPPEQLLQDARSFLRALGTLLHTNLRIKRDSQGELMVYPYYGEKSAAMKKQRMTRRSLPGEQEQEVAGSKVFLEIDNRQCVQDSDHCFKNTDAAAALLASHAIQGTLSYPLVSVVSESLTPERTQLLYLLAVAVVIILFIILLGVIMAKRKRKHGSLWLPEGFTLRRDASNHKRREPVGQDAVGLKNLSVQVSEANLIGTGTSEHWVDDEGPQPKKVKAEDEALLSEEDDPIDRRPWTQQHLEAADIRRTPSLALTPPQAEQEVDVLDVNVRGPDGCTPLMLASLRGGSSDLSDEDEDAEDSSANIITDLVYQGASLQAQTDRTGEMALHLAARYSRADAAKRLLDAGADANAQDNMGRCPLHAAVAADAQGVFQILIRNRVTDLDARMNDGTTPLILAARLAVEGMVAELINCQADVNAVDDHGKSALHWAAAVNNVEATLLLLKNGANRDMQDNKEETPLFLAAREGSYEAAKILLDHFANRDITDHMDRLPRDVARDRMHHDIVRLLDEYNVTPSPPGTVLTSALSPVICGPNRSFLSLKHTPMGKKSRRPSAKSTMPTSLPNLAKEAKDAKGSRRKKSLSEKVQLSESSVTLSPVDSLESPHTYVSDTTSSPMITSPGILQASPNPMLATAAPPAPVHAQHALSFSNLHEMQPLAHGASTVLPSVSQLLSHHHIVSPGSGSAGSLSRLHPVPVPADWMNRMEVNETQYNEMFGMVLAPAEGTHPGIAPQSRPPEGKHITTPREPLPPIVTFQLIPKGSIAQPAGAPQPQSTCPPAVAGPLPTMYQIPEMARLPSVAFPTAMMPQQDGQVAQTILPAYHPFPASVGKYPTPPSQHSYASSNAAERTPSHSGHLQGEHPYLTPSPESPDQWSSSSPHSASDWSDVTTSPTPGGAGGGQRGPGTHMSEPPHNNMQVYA

With `C=CCNC(=O)[C@H]1[C@@H]2C(=O)O[C@@H](c3ccccc3)[C@@H](c3ccccc3)N2[C@@H](c2ccc(OCCO)cc2)[C@]12C(=O)Nc1ccc(C#CCCO)cc12`, the composite z-score in experiment [1] was 0.268; in [2], 1.14; in [3] it was -0.0901; in [4], -0.168; in [5], -0.23; in experiment [6], 1.08. In addition, the composite z-score was 1.15 in experiment [7]; 0.219 in experiment [9]; -0.0994 in experiment [10]; 1.57 in [11]; 2.42 in experiment [15]; -0.148 in [17]. The composite z-score in experiment [18] is 0.292; in [19], 0.73; in [20], -0.087. Also, the z-score in experiment [8] was -4.1 (inactive); in experiment [12], 0.443 (inactive); in [13] it was -1.91 (inactive); in [14], 2.38 (inactive); in [16] it was 2.71 (inactive).
For the compound `COC(=O)C1=CC(c2ccc(CO)cc2)=CC(c2cccs2)N(C)C=C1C(=O)OC` (stereo not given), the composite z-score was 1.13 in experiment [1]; 0.2 in [2]; -0.0625 in [3]; -0.0568 in experiment [4]; -0.109 in [5]; 1.96 in [6]. Also, the composite z-score is 1.29 in [7]; 0.308 in experiment [9]; -0.226 in [10]; 0.853 in experiment [11]; 2.88 in [15]; 0.0094 in experiment [17]. In addition, the composite z-score was -0.853 in experiment [18], 0.302 in experiment [19] and -0.135 in [20]. Besides, the z-score in experiment [8] is 1.36 (inactive); in [12] it was -0.543 (inactive); in [13] it was -5.22 (inactive); in experiment [14], -0.424 (inactive); in experiment [16] it was 0.637 (inactive).
As for `C=C(COC)C(=O)CC[C@H](OC(=O)c1ccccc1-c1ccccc1C(=O)O)c1ccccc1OCCO`, the composite z-score in experiment [1] was 0.181; in experiment [2] it was 0.607; in [3], -0.129; in experiment [4], 0.247; in experiment [5], -0.453; in experiment [6] it was 0.867. In addition, the composite z-score in [7] is 0.761; in experiment [9] it was -0.0824; in experiment [10], -0.16; in experiment [11], 1.56; in experiment [15], 1.13; in experiment [17] it was -0.235. Moreover, the composite z-score is 0.877 in experiment [18], 0.385 in experiment [19] and -0.155 in experiment [20]. Moreover, the z-score in experiment [8] is -0.621 (inactive); in [12] it was -0.0355 (inactive); in [13], -1.37 (inactive); in experiment [14] it was -1.08 (inactive); in experiment [16], 1.4 (inactive).
Consider `COCCOC(=O)N1C(=O)[C@@]2(c3cc(C#CCNC(N)=O)ccc31)[C@H](C(=O)NC[C@H](O)c1ccccc1)[C@H]1C(=O)O[C@H](c3ccccc3)[C@H](c3ccccc3)N1[C@@H]2c1ccc(O)cc1`, for which the composite z-score is 0.464 in experiment [1]; 0.256 in [2]; -0.031 in [3]; 0.462 in experiment [4]; -0.26 in experiment [5]; 0.8 in experiment [6]. Besides, the composite z-score in experiment [7] is 0.442; in [9], 0.24; in [10], -0.191; in experiment [11], 1.54; in experiment [15], 1.5; in [17] it was -0.104. The composite z-score in experiment [18] was 0.737; in experiment [19], 0.698; in experiment [20], -0.132. Besides, the z-score in experiment [8] was 0.803 (inactive); in experiment [12], -0.124 (inactive); in experiment [13] it was -2.42 (inactive); in experiment [14], 0.893 (inactive); in experiment [16], 2 (inactive).
With `CC(C)(C)OC(=O)CC[C@@]1(C(=O)NCc2ccccc2)N=C(c2ccc(OCCCO)cc2)O[C@@H]1c1ccccc1CN=[N+]=[N-]`, the composite z-score in experiment [1] was 0.492; in [2], 1.41; in experiment [3], 0.015; in experiment [4] it was 1.18; in experiment [5], 1.49; in [6], 1.16. For the same compound, the composite z-score in experiment [7] was 1.15; in [9], 1.19; in experiment [10], -0.148; in [11], 1.53; in experiment [15], 2.3; in experiment [17] it was 0.387. The composite z-score in experiment [18] was determined as 0.958; in [19] it was 1.14; in [20], 0.236. Besides, the z-score in experiment [8] was 0.59 (inactive); in experiment [12], -0.0222 (inactive); in [13] it was -0.0704 (inactive); in [14], -0.13 (inactive); in experiment [16] it was 2.64 (inactive).
